Experimental data as given in PubChem BioAssay (Tox21).
Unmarked numbers belong to inactive results. Inconclusive results are not listed. Entries that show only a call come without a potency. The source made the active and inactive calls. Unless noted, the call rests on the fitted dose curve; in most records, active means well fitted curve in the direction sought with a large enough effect in the repeat runs; inconclusive means weak or mixed curves; inactive means no such curve, though single readings can be large; an effect the other way counts as inactive or inconclusive.

Key:
[1] = target: Luciferin 4-monooxygenase (Photinus pyralis) (UniProt P08659); test: qHTS assay to identify small molecule inhibitors of firefly luciferase (AID 1224835); further: nearly all actives have a fitted effect of over 25% in size; further: potency means the concentration at half of the fitted maximal effect
Outline: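 Biochemical qHTS: compounds run as interplate titrations against purified firefly enzyme, with D-luciferin and ATP each at its KM concentration. Light output recorded by CCD imaging.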

[2] = qHTS assay to identify small molecule agonists of the constitutive androstane receptor (CAR) signaling pathway - cell viability counter screen (AID 1224836); further: nearly all actives have a fitted effect of over 45% in size; further: potency means the concentration at half of the fitted maximal effect
Outline: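 Multiplexed viability check: HepG2-CYP2B6-hCAR cells, 15-point compound dosing, 0.75 uM PK11195 final, 23 h at 37 C, CellTiter-Fluor fluorescence.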

[3] = qHTS assay to identify small molecule antagonists of the constitutive androstane receptor (CAR) signaling pathway - cell viability counter screen (AID 1224837); further: nearly all actives have a fitted effect of over 45% in size; further: potency means the concentration at half of the fitted maximal effect
Outline: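 Multiplexed cytotoxicity read-out for the CAR antagonist screen: double-stable HepG2-CYP2B6-hCAR cells co-treated with 50 nM CITCO (final) and compound over 15 concentrations, incubated 23 hr, then assessed by CellTiter-Fluor fluorescence.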

[4] = qHTS assay to identify small molecule antagonists of the estrogen related receptor signaling pathway with the pleiotropic PPARgamma coactivator (PGC) from Tox21 10K library - cell viability counter screen (AID 1224840; active means well fitted cell-killing curve with a large enough effect in the repeat runs, not every such curve was filed as active; further: nearly all actives have a fitted effect of over 40% in size; further: potency means the concentration at half of the fitted maximal effect)
Outline: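 Step one, plate 2,000 PGC/ERR cells per well; step two, incubate 6 h at 37 C/5% CO2; step three, pin-transfer compounds; step four, incubate 17.5 h; step five, add CellTiter-Fluor and read fluorescence after 30 min.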

[5] = target: Thyrotropin receptor (Homo sapiens) (UniProt P16473); test: qHTS assay to identify small molecule agonists of the thyroid stimulating hormone receptor (TSHR) signaling pathway (AID 1224843; calls by dose curve; further: nearly all actives have a fitted effect of over 45% in size; further: potency means the concentration at half of the fitted maximal effect)
Outline: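 TSHR-HEK293 cells in agonist mode, 30 min room-temperature step, then cAMP measured by competitive HTRF (cAMP-d2 with anti-cAMP cryptate) after 1 h at room temperature. Tested at 15 concentrations in triplicate.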

[6] = qHTS assay to identify small molecule agonists of the hypoxia (HIF-1) signaling pathway - cell viability counter screen (AID 1224844; calls by dose curve; further: nearly all actives have a fitted effect of over 50% in size; further: potency means the concentration at half of the fitted maximal effect)
Outline: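 Tox21 10K compounds were added to HRE-bla ME-180 cells (0.5% dialyzed FBS) and incubated 17 hrs at 37C; ATP-based CellTiter-Glo luminescence then reported cell viability in the same wells.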

[7] = qHTS assay to identify small molecule agonists of H2AX (AID 1224845; active means well fitted activation curve with a large enough effect in the signal ratio in the repeat runs, not every such curve was filed as active; the % refers to the signal ratio; further: potency means the concentration at half of the fitted maximal effect)
Outline: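 Wild-type CHO-K1 cells, plated overnight, exposed 3hr at 37C to 15 concentrations (0.76% DMSO final). Lysed, then HTRF anti-pH2AX (S139) cryptate and anti-H2AX-d2 antibodies, 24 hr room temperature; 665/620 nm emission read.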

[8] = qHTS assay to identify small molecule agonists of the hypoxia (HIF-1) signaling pathway (AID 1224846; active means well fitted activation curve with a large enough effect in the signal ratio in the repeat runs, not every such curve was filed as active; the % refers to the signal ratio)
Outline: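 Steps: seed ME-180 HRE-bla cells (2,000/well, 0.5% dialyzed FBS); incubate 5 hrs at 37C; pin-transfer compounds or DMSO; incubate 17 hrs; add LiveBLAzer B/G substrate CCF4-AM; measure reporter activation by FRET.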

[9] = qHTS assay to identify small molecule agonists of H2AX - cell viability counter screen (AID 1224847; calls by dose curve; further: nearly all actives have a fitted effect of over 30% in size; further: potency means the concentration at half of the fitted maximal effect)
Outline: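 After overnight plating of 1000 CHO-K1 cells per well, a 15-concentration compound series was applied for 3 hr at 37C. Luminescence from CellTiter-Glo, read following 30 min at room temperature, reflected cell viability.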

[10] = qHTS RealTime-Glo MT Cell Viability Assay in HepG2 cells - 24 hour (AID 1224867); further: nearly all actives have a fitted effect of over 50% in size; further: potency means the concentration at half of the fitted maximal effect
Outline: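 Luminescence read-out: viable HepG2 cells reduce a prosubstrate to a NanoLuc substrate, giving a signal proportional to live cell number. Reads taken at 0, 8, 16, 24, 32 and 40 h of compound exposure at 37 C.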

[11] = qHTS RealTime-Glo MT Cell Viability Assay in HEK293 cells - 32 hour (AID 1224868); further: nearly all actives have a fitted effect of over 50% in size; further: potency means the concentration at half of the fitted maximal effect
Outline: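 Nonlytic real-time viability readout: viable cells convert prosubstrate to NanoLuc substrate, giving luminescence proportional to live cell number. HEK293, 600 cells/well, compound added after 5 h, continuous culture at 37 C.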

[12] = A CellTox Green Cytotoxicity Assay to monitor cytotoxicity in HEK293 cells - 0 hour (AID 1224869); further: nearly all actives have a fitted effect of over 50% in size
Outline: (§1)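 Cytotoxicity was tracked continuously in HEK293 cells by a DNA-binding dye excluded from viable cells. Compounds were transferred in DMSO 5 h after seeding; fluorescence was recorded at intervals up to 40 h.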

[13] = qHTS RealTime-Glo MT Cell Viability Assay in HepG2 cells - 40 hour (AID 1224870); further: nearly all actives have a fitted effect of over 50% in size; further: potency means the concentration at half of the fitted maximal effect
Outline: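 HepG2 cells (600/well) mixed with RealTime-Glo MT reagent, settled 5 h at 37 C/5% CO2 before compound addition. Nonlytic NanoLuc luminescence from viable-cell prosubstrate reduction read repeatedly during 40 h treatment at 37 C.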

[14] = A CellTox Green Cytotoxicity Assay to monitor cytotoxicity in HEK293 cells - 40 hour (AID 1224871); further: nearly all actives have a fitted effect of over 45% in size; further: potency means the concentration at half of the fitted maximal effect
Outline: as §1

[15] = qHTS assay to identify small molecule agonists of the estrogen related receptor signaling pathway with the pleiotropic PPARgamma coactivator (PGC) from Tox21 10K library (AID 1224842); further: nearly all actives have a fitted effect of over 15% in size
Outline: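 PGC/ERR reporter cell line, 2,000 cells per well, incubated 6 h at 37 C before 23 nL compound in DMSO was added. After 18 h at 37 C, One-Glo luminescence read following 30 min at room temperature.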

[16] = qHTS assay to identify small molecule antagonists of the estrogen related receptor (ERR) signaling pathway from Tox21 library (AID 1224848); further: nearly all actives have a fitted effect of over 50% in size; further: potency means the concentration at half of the fitted maximal effect
Outline: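 ERR reporter cell line (from NTP) seeded 2,000 cells/well, rested 6 h at 37 C/5% CO2, then pin-dosed with compounds in DMSO. After 18 h at 37 C, ONE-Glo added; luminescence read after 30 min at room temperature.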

[17] = qHTS assay to identify small molecule antagonists of the estrogen related receptor signaling pathway with the pleiotropic PPARgamma coactivator (PGC) from Tox21 10K library (AID 1224841; call rule not given here; further: potency means the concentration at half of the fitted maximal effect)
Outline: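 Antagonism in this quantitative HTS is taken from loss of luciferase signal in PGC/ERR cells. Cells (2,000/well) are treated with compounds in DMSO after a 6 h settling period and read by One-Glo luminescence after 18 h.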

[18] = qHTS assay to identify small molecule agonists of the estrogen related receptor (ERR) signaling pathway from Tox21 library (AID 1224849; calls by dose curve; further: nearly all actives have a fitted effect of over 15% in size); settings: ERR reporter cell line, ONE-Glo luciferase, 18 h; at 92.4 µM (top of the series) unless noted
Outline: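 Agonist signal is luciferase luminescence from an ERR reporter cell line treated 18 h at 37 C with DMSO-dissolved compounds, read 30 min after ONE-Glo addition at room temperature.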

[19] = target: Nuclear receptor subfamily 1 group I member 3 (Homo sapiens) (UniProt Q14994); test: qHTS assay to identify small molecule antagonists of the constitutive androstane receptor (CAR) signaling pathway (AID 1224838); further: nearly all actives have a fitted effect of over 40% in size
Outline: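 Compounds were titrated across 15 concentrations onto HepG2 cells double-stably expressing hCAR and a CYP2B6-2.2kb reporter, together with 50 nM CITCO (final). After 24 h at 37 C, luciferase activity was measured by luminescence.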

Chain of Luciferin 4-monooxygenase (Photinus pyralis) (P08659 whole entry, looked up): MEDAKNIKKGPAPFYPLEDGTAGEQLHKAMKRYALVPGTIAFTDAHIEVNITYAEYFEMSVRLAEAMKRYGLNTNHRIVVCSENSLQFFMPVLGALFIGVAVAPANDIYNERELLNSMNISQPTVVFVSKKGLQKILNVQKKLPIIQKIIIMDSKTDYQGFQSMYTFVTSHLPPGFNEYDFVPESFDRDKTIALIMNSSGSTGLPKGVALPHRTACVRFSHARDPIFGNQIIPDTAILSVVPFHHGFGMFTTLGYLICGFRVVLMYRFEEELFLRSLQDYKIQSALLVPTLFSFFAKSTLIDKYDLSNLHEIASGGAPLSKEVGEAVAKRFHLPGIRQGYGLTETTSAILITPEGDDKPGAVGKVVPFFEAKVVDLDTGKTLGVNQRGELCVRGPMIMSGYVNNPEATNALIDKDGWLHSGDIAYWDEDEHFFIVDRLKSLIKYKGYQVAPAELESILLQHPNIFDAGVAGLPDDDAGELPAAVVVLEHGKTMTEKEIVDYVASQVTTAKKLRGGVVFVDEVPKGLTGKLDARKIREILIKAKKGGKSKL
Chain of Nuclear receptor subfamily 1 group I member 3 (Homo sapiens) (Q14994 whole entry, looked up): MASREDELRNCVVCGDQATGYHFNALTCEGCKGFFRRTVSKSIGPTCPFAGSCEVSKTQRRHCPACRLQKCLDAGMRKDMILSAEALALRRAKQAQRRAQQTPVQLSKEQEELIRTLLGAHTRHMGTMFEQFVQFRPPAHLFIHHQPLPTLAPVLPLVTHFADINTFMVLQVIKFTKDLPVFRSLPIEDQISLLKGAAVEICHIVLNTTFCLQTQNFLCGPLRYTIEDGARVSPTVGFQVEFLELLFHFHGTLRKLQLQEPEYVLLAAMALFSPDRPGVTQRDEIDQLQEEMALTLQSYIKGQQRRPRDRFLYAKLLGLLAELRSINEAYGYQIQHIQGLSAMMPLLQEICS
Chain of Thyrotropin receptor (Homo sapiens) (P16473 whole entry, looked up): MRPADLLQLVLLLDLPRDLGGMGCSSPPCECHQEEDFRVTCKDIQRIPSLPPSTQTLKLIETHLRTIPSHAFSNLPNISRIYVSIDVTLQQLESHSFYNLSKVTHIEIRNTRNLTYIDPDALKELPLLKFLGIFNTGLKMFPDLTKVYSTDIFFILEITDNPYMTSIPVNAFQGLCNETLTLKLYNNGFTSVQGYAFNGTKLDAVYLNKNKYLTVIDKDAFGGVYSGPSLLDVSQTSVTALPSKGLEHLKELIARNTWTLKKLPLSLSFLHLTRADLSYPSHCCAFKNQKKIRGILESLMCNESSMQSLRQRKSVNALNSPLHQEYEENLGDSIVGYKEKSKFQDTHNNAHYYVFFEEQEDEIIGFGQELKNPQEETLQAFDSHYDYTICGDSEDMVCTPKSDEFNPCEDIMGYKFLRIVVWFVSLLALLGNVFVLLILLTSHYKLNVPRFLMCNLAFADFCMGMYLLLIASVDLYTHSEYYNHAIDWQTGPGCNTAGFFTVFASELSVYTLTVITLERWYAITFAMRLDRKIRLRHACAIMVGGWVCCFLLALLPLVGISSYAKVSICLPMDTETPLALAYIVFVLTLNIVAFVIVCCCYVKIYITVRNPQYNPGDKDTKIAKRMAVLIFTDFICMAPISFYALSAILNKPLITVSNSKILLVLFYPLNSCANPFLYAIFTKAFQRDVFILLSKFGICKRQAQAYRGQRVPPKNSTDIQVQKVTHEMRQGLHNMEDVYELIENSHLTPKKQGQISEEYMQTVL

| SMILES | Potency [1] | Potency [2] | Potency [3] | Potency [4] | Potency [5] | Potency [6] | Potency [7] | Potency [8] | Potency [9] | Potency [10] | Potency [11] | Potency [12] | Potency [13] | Potency [14] | Potency [15] | Potency [16] | Potency [17] | activity change, positive = activation [18] | Potency [19] |
| --- | --- | --- | --- | --- | --- | --- | --- | --- | --- | --- | --- | --- | --- | --- | --- | --- | --- | --- | --- |
| O=C(O)CCCCCCNC1c2ccccc2CCc2ccccc21 | inactive | inactive | inactive | inactive | inactive | inactive | inactive | inactive | inactive | inactive | inactive | inactive | inactive | inactive |  |  |  |  |  |
| C=CC(=C)C | inactive | inactive | inactive | inactive | inactive | inactive | inactive | inactive | inactive | inactive | inactive | inactive | inactive | inactive |  |  |  |  |  |
| CCC[CH2][Sn]([CH2]CCC)([O]C(C)=O)[O]C(C)=O | inactive | 437 nM (active) | 437 nM (active) | 138 nM (active) | inactive | 986 nM (active) |  |  | inactive | 278 nM (active) | 78.3 nM (active) | inactive | 175 nM (active) | 0.278 µM (active) | inactive | 61.7 nM (active) |  |  |  |
| CNC(=O)O/N=C(\C)C(C)S(C)(=O)=O (stereo unspecified) | inactive | inactive | inactive | inactive | inactive | inactive | inactive | inactive | inactive | inactive | inactive | inactive | inactive | inactive | inactive | inactive | inactive | 7.13% [at 872 µM] |  |
| CCN(CC)C(=O)N[C@@H]1C=C2c3cccc4[nH]cc(c34)C[C@@H]2N(C)C1 | inactive | inactive | inactive | inactive | inactive | inactive | inactive | inactive | inactive | inactive | inactive | inactive | inactive | inactive |  |  |  |  | inactive |
| [F][Sn]([c]1ccccc1)([c]1ccccc1)[c]1ccccc1 | 5.03 µM (active) | 1090 nM (active) | 1090 nM (active) | 611 nM (active) |  | 549 nM (active) | 1.42 µM (active) |  | 22.5 µM (active) | 436 nM (active) | 436 nM (active) | inactive | 219 nM (active) |  | inactive | 545 nM (active) |  | -81.3% |  |
| ClC1(Cl)C2(Cl)C3(Cl)C4(Cl)C(Cl)(Cl)C5(Cl)C3(Cl)C1(Cl)C5(Cl)C24Cl (stereo unspecified) | inactive | inactive | inactive | inactive | inactive | inactive | inactive | inactive | inactive | inactive |  |  | inactive | inactive | inactive | inactive | inactive |  |  |
| Clc1ccc(C(Cl)(Cl)Cl)cc1Cl | inactive | inactive | inactive | inactive |  | 24000 nM (active) |  |  | inactive |  |  | inactive |  | 33.9 µM (active) |  |  |  |  | inactive |
| CNC(=O)Oc1cc(C)cc(C(C)C)c1 | inactive | inactive | inactive | inactive |  | inactive | inactive | inactive |  | inactive | inactive |  | inactive | inactive | inactive | inactive |  | 10.3% | inactive |
| CCC1COC(Cn2cncn2)(c2ccc(Cl)cc2Cl)O1 (stereo unspecified) | inactive | inactive | inactive |  | inactive | inactive | inactive | inactive |  | inactive |  | inactive | inactive | inactive | inactive | 61100 nM (active) |  | -57.5% | inactive |
| CSC(=O)c1c(C(F)F)nc(C(F)(F)F)c(C(=O)SC)c1CC(C)C | inactive | inactive | inactive | inactive |  | inactive | inactive | inactive | inactive | inactive |  |  | inactive | inactive |  |  |  |  | inactive |
| CC(C)C(Nc1ccc(C(F)(F)F)cc1Cl)C(=O)OC(C#N)c1cccc(Oc2ccccc2)c1 (stereo unspecified) | inactive | inactive | inactive | inactive |  | inactive |  |  | inactive | inactive |  | inactive | inactive |  |  |  |  |  | inactive |
| CCCCN(CCCC)C(=S)[S-].CCCCN(CCCC)C(=S)[S-].[Ni+2] | inactive | inactive | inactive | inactive |  | inactive | inactive |  | inactive | inactive |  | inactive | inactive | inactive | inactive | inactive | 237 nM (active) |  |  |
| COc1c2c(cc3c1OCO3)CCN(C)C2 | inactive | inactive | inactive | inactive | inactive | inactive | inactive | inactive | inactive | inactive | inactive | inactive | inactive | inactive |  |  |  |  | inactive |
| O=C(Nc1ccc(F)cc1F)c1cccnc1Oc1cccc(C(F)(F)F)c1 | inactive | inactive | inactive | inactive | 37.8 µM (active) | inactive |  | inactive |  | inactive |  | inactive | inactive |  |  | inactive | inactive | 5% |  |
| CCCN | inactive | inactive | inactive | inactive | inactive | inactive | inactive | inactive | inactive | inactive | inactive | inactive | inactive | inactive |  |  |  |  |  |
